Values joined by “and” are separate entries in the source; they are usually repeats but may differ in a detail not shown here. Equal values may be shown once. Out of some 5,500 compounds screened, about 2,000 (36%) were called active. About 18% were inconclusive and are not listed. No stated cut-off is given here; in the data, active means normalized growth mostly below about 0.91 (no sharp cut-off); inconclusive means no clear call, values can overlap the other calls; inactive means mostly above about 0.92. The list shows a part of the results.
Assay: chemical genetic growth profiling, strain panel (AID 1159580);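 further: tested at 20 µM; growth read once vehicle control cultures reached saturation at 30 °C; 1 = growth at the plate median or of vehicle wells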
Conditions: S. cerevisiae deletion strains, growth OD

Measured: normalized growth

Oc1ccc(/C=C/c2cc(O)cc(O)c2)cc1
inactive: locus YAL013W, strain DEP1, stronger effect = lower value 0.972 and 1.02 | locus YAL021C, strain ccr4, stronger effect = lower value 0.995 | locus YAL026C, strain drs2, stronger effect = lower value 0.978 | locus YAL030W, strain snc1, stronger effect = lower value 0.99 | locus YAL040C, strain CLN3, stronger effect = lower value 0.987 | locus YBL061C, strain skt5, stronger effect = lower value 0.992 | locus YBR009C, strain hhf1, stronger effect = lower value 0.968 | locus YBR021W, strain FUR4, stronger effect = lower value 0.961 | locus YBR023C, strain chs3, stronger effect = lower value 0.99 | locus YBR171W, strain sec66, stronger effect = lower value 1.01 | locus YBR229C, strain ROT2, stronger effect = lower value 1.02 | locus YBR231C, strain swc5, stronger effect = lower value 0.988 | locus YBR279W, strain paf1, stronger effect = lower value 0.988 | locus YCL011C, strain gbp2, stronger effect = lower value 0.996 | locus YCL016C, strain dcc1, stronger effect = lower value 0.99 | locus YCL029C, strain bik1, stronger effect = lower value 0.929 | locus YCL061C, strain MRC1 (second series), stronger effect = lower value 0.987 | locus YCL061C, strain MRC1, stronger effect = lower value 0.99 | locus YCL069W, strain vba3, stronger effect = lower value 1.01 | locus YCR088W, strain abp1, stronger effect = lower value 1 | locus YDL005C, strain med2, stronger effect = lower value 0.999 | locus YDL035C, strain GPR1, stronger effect = lower value 0.939 | locus YDL040C, strain nat1, stronger effect = lower value 0.982 | locus YDL074C, strain BRE1, stronger effect = lower value 0.867 | locus YDL101C, strain DUN1, stronger effect = lower value 0.999 | locus YDL134C, strain PPH21, stronger effect = lower value 0.982 | locus YDL185W, strain tfp1, stronger effect = lower value 0.939 | locus YDR001C, strain nth1, stronger effect = lower value 0.999 | locus YDR069C, strain doa4, stronger effect = lower value 0.988 | locus YDR150W, strain NUM1, stronger effect = lower value 0.985 | locus YDR159W, strain sac3, stronger effect = lower value 0.954 | locus YDR162C, strain NBP2, stronger effect = lower value 0.948 | locus YDR297W, strain sur2, stronger effect = lower value 0.977 | locus YDR318W, strain mcm21, stronger effect = lower value 0.983 | locus YDR334W, strain swr1, stronger effect = lower value 0.997 | locus YDR335W, strain msn5, stronger effect = lower value 1.01 | locus YDR363W, strain ESC2, stronger effect = lower value 1.01 | locus YDR388W, stronger effect = lower value 0.962 | locus YDR392W, strain spt3, stronger effect = lower value 0.842 | locus YEL003W, strain gim4, stronger effect = lower value 0.992 | locus YEL037C, strain rad23, stronger effect = lower value 1.01 | locus YEL061C, strain CIN8 (second series), stronger effect = lower value 1.01 | locus YEL061C, strain CIN8, stronger effect = lower value 0.986 | locus YER002W, strain NOP16, stronger effect = lower value 0.98 | locus YER015W, strain faa2, stronger effect = lower value 0.986 | locus YER016W, strain bim1, stronger effect = lower value 0.994 | locus YER110C, stronger effect = lower value 0.98 | locus YER111C, strain swi4, stronger effect = lower value 1.01 | locus YER155C, strain BEM2 (second series), stronger effect = lower value 0.986 | locus YER155C, strain BEM2, stronger effect = lower value 1.02 | locus YER167W, strain BCK2, stronger effect = lower value 1.01 | locus YFR010W, strain ubp6, stronger effect = lower value 0.984 | locus YGL167C, strain pmr1, stronger effect = lower value 0.978 | locus YGL173C, strain kem1, stronger effect = lower value 0.994 | locus YGL227W, strain vid30, stronger effect = lower value 0.991 | locus YGL240W, strain doc1, stronger effect = lower value 1 | locus YGL248W, strain PDE1, stronger effect = lower value 0.965 | locus YGL253W, strain hxk2, stronger effect = lower value 0.968 | locus YGR078C, strain PAC10, stronger effect = lower value 0.959 | locus YGR135W, strain pre9, stronger effect = lower value 0.936 | locus YGR252W, strain gcn5, stronger effect = lower value 0.853 | locus YHR013C, strain ard1, stronger effect = lower value 1.04 | locus YHR027C, strain rpn1, stronger effect = lower value 0.989 | locus YHR079C, strain IRE1 (second series), stronger effect = lower value 0.981 | locus YHR079C, strain IRE1, stronger effect = lower value 0.978 | locus YHR094C, strain hxt1, stronger effect = lower value 0.981 | locus YHR129C, strain ARP1, stronger effect = lower value 0.972 | locus YHR142W, strain chs7, stronger effect = lower value 0.987 | locus YHR200W, strain rpn10, stronger effect = lower value 0.93 | locus YIL066C, strain RNR3, stronger effect = lower value 0.987 | locus YIL073C, strain SPO22, stronger effect = lower value 0.896 | locus YIL125W, strain kgd1, stronger effect = lower value 0.952 | locus YIR030C, strain dcg1, stronger effect = lower value 0.964 | locus YJL092W, strain hpr5, stronger effect = lower value 0.995 | locus YJL095W, strain BCK1 (second series), stronger effect = lower value 0.987 | locus YJL115W, strain asf1, stronger effect = lower value 1 | locus YJL129C, strain trk1, stronger effect = lower value 0.903 | locus YJL134W, strain LCB3, stronger effect = lower value 1.01 | locus YJL154C, strain vps35, stronger effect = lower value 1 | locus YJL164C, strain tpk1, stronger effect = lower value 1.01 | locus YJL166W, strain qcr8, stronger effect = lower value 0.998 | locus YJL168C, strain set2, stronger effect = lower value 0.973 | locus YJL187C, strain SWE1 (second series), stronger effect = lower value 0.934 | locus YJL187C, strain SWE1, stronger effect = lower value 0.986 | locus YJR043C, strain POL32, stronger effect = lower value 0.946 | locus YJR066W, strain TOR1, stronger effect = lower value 0.939 | locus YJR075W, strain HOC1, stronger effect = lower value 0.986 and 1.01 | locus YKL068W, stronger effect = lower value 0.977 | locus YKL085W, strain MDH1 (second series), stronger effect = lower value 0.982 | locus YKL085W, strain MDH1, stronger effect = lower value 0.982 | locus YKL160W, strain elf1, stronger effect = lower value 1 | locus YKL190W, strain CNB1, stronger effect = lower value 0.992 | locus YKR026C, strain gcn3, stronger effect = lower value 0.991 | locus YKR091W, strain srl3, stronger effect = lower value 0.995 | locus YLL001W, strain dnm1, stronger effect = lower value 1.01 | locus YLL026W, stronger effect = lower value 0.99 | locus YLL041C, strain sdh2, stronger effect = lower value 0.991 | locus YLR027C, strain aat2, stronger effect = lower value 0.994 | locus YLR039C, strain RIC1, stronger effect = lower value 0.87 | locus YLR058C, strain SHM2, stronger effect = lower value 0.972 | locus YLR102C, strain apc9, stronger effect = lower value 0.997 | locus YLR113W, strain HOG1, stronger effect = lower value 1.04 | locus YLR221C, strain rsa3, stronger effect = lower value 0.972 | locus YLR258W, strain gsy2, stronger effect = lower value 0.986 | locus YLR262C, strain YPT6, stronger effect = lower value 0.877 | locus YLR268W, strain sec22, stronger effect = lower value 0.894 | locus YLR320W, strain mms22, stronger effect = lower value 0.971 | locus YLR330W, strain CHS5, stronger effect = lower value 0.998 | locus YLR342W, strain FKS1 (second series), stronger effect = lower value 0.946 | locus YLR342W, strain FKS1, stronger effect = lower value 0.993 | locus YLR357W, strain rsc2, stronger effect = lower value 0.976 | locus YLR370C, strain arc18, stronger effect = lower value 1.01 | locus YLR384C, strain iki3, stronger effect = lower value 0.996 | locus YML016C, strain PPZ1, stronger effect = lower value 0.993 | locus YML032C, strain rad52, stronger effect = lower value 0.938 | locus YML120C, strain ndi1, stronger effect = lower value 0.956 | locus YML124C, strain tub3, stronger effect = lower value 0.993 | locus YMR058W, strain fet3, stronger effect = lower value 0.975 | locus YMR078C, strain ctf18, stronger effect = lower value 0.96 | locus YMR125W, strain sto1, stronger effect = lower value 0.999 | locus YMR129W, stronger effect = lower value 0.996 | locus YMR205C, strain PFK2, stronger effect = lower value 0.976 | locus YMR223W, strain ubp8, stronger effect = lower value 0.923 | locus YMR231W, strain pep5, stronger effect = lower value 1 | locus YMR263W, strain SAP30, stronger effect = lower value 0.997 | locus YNL067W, strain RPL9B, stronger effect = lower value 0.979 | locus YNL071W, strain lat1, stronger effect = lower value 0.988 | locus YNL175C, strain NOP13, stronger effect = lower value 0.958 | locus YNL183C, strain NPR1, stronger effect = lower value 0.962 | locus YNL197C, strain WHI3, stronger effect = lower value 0.966 | locus YNL209W, strain ssb2, stronger effect = lower value 0.979 | locus YNL224C, strain SQS1, stronger effect = lower value 0.974 | locus YNL233W, strain BNI4, stronger effect = lower value 0.924 | locus YNL248C, strain rpa49, stronger effect = lower value 0.983 | locus YNL250W, strain rad50, stronger effect = lower value 0.971 | locus YNL271C, strain bni1, stronger effect = lower value 0.951 | locus YNL298W, strain CLA4, stronger effect = lower value 0.92 | locus YNL307C, strain MCK1, stronger effect = lower value 0.99 | locus YNL322C, strain KRE1 (second series), stronger effect = lower value 0.998 | locus YNR049C, strain mso1, stronger effect = lower value 1.01 | locus YOL012C, strain htz1 0.774 | locus YOR001W, strain rrp6, stronger effect = lower value 0.985 | locus YOR061W, strain CKA2, stronger effect = lower value 0.995 | locus YOR069W, strain VPS5, stronger effect = lower value 0.998 | locus YOR070C, strain gyp1, stronger effect = lower value 0.986 | locus YOR080W, strain dia2, stronger effect = lower value 0.994 | locus YOR083W, strain WHI5 (second series), stronger effect = lower value 0.98 | locus YOR083W, strain WHI5, stronger effect = lower value 0.965 | locus YOR106W, strain vam3, stronger effect = lower value 0.982 | locus YOR136W, strain idh2, stronger effect = lower value 0.965 | locus YOR144C, strain elg1, stronger effect = lower value 0.963 | locus YOR231W, strain MKK1, stronger effect = lower value 0.98 | locus YOR265W, strain rbl2, stronger effect = lower value 0.985 | locus YOR270C, strain vph1, stronger effect = lower value 0.963 | locus YOR290C, strain snf2, stronger effect = lower value 0.95 | locus YOR316C, strain cot1, stronger effect = lower value 0.982 | locus YPL051W, strain arl3, stronger effect = lower value 0.983 | locus YPL055C, strain LGE1, stronger effect = lower value 0.894 | locus YPL078C, strain atp4, stronger effect = lower value 0.994 | locus YPL106C, strain sse1, stronger effect = lower value 1.02 | locus YPL240C, strain hsp82, stronger effect = lower value 0.988 | locus YPL241C, strain CIN2, stronger effect = lower value 0.985 | locus YPL256C, strain CLN2, stronger effect = lower value 0.975 | locus YPR119W, strain clb2, stronger effect = lower value 0.981 | locus YPR141C, strain kar3, stronger effect = lower value 0.973 | locus YPR167C, strain met16, stronger effect = lower value 0.978
active: locus YDL192W, strain arf1, stronger effect = lower value 0.865 | locus YDR101C, strain arx1, stronger effect = lower value 0.873 | locus YDR137W, strain rgp1, stronger effect = lower value 0.681 | locus YDR195W, strain ref2 1.18 [resistant] | locus YDR502C, strain sam2, stronger effect = lower value 0.895 | locus YGL078C, strain dbp3, stronger effect = lower value 0.895 | locus YGL086W, strain mad1, stronger effect = lower value 0.897 | locus YKL009W, strain mrt4, stronger effect = lower value 0.779 | locus YKR001C, strain vps1, stronger effect = lower value 0.692 | locus YLR262C, strain YPT6 (second series), stronger effect = lower value 0.822 | locus YLR371W, strain rom2, stronger effect = lower value 0.766 | locus YLR418C, strain cdc73, stronger effect = lower value 0.686 | locus YMR307W, strain GAS1, stronger effect = lower value 0.538 | locus YNR052C, strain pop2, stronger effect = lower value 0.833 | locus YOL147C, strain pex11, stronger effect = lower value 0.926 | locus YOR184W, strain ser1, stronger effect = lower value 0.729 | locus YPR163C, strain tif3, stronger effect = lower value 0.909 | strain wtn01, stronger effect = lower value 0.895
0.406 (active) and 1.01 (inactive): locus YJL095W, strain BCK1, stronger effect = lower value
0.892 (active) and 0.981 (inactive): locus YHR030C, strain SLT2, stronger effect = lower value
